# Laboratory results from the supplement of paper PMC7380943.
# Counter-ions that a name gives are not always drawn.
# Test system: CLZ3 (HCA2 human fibroblast dual HR-NHEJ reporter)
# Test: NHEJ repair efficiency (GFP+ cells) relative to control (log10 fold); higher = more non-homologous end joining
# Settings: 5 µM; doxycycline 0.5 ug/mL
# 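Further: compound given one day ahead of doxycycline, which switches on I-SceI endonuclease to cut the chromosomally integrated reporter and create DSBs.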
row,SMILES,NHEJ repair efficiency (log10)
1,c1c2c(cc3c1OCO3)-c1cc3ccc4c(c3c[n+]1CC2)OCO4 [Coptisine Chloride],-0.16
2,N#CCc1ccc2c(c1)OCO2 [Homopiperonylonitrile],0.103
3,COc1cc(C2OCC3C(c4cc(OC)c(O[C@@H]5O[C@H](CO)[C@@H](O)[C@H](O)[C@H]5O)c(OC)c4)OCC23)cc(OC)c1O[C@H]1O[C@@H](CO)[C@H](O)[C@@H](O)[C@@H]1O (stereo not given in full) [Eleutheroside E],0.119
4,O=c1ccc2cc(O[C@@H]3O[C@H](CO)[C@@H](O)[C@H](O)[C@H]3O)c(O)cc2o1 [Aesculin],0.023
5,CCN1C[C@]2(COC)[C@H](O)C[C@H](OC)[C@@]34[C@@H]5C[C@@]6(O)[C@H](OC(=O)c7ccccc7)[C@@H]5[C@@](OC(C)=O)([C@@H]([C@H](OC)[C@H]23)[C@@H]14)[C@@H](O)[C@@H]6OC [Aconitine],-0.148
6,CC1=C2C[C@H]3[C@@H](CC(=O)[C@H]4C[C@@H](O)CC[C@@]43C)[C@@H]2CC[C@]12O[C@@H]1C[C@H](C)CN[C@H]1[C@H]2C [Peimisine],-0.0359
7,CC(C)=CCC[C@@](C)(O)[C@H]1CC[C@]2(C)[C@@H]1[C@H](O)C[C@@H]1[C@@]3(C)CC[C@H](O[C@@H]4O[C@H](CO)[C@@H](O)[C@H](O)[C@H]4O)C(C)(C)[C@@H]3CC[C@]12C [R-Ginsenoside Rh2],-0.0662
8,CCN1C[C@]2(COC)CC[C@H](O)[C@]34C1[C@H]([C@H](OC)[C@H]23)[C@@]1(O)C[C@H](OC)[C@H]2C[C@@H]4[C@@H]1[C@H]2O [Neoline],-0.0435
9,N#C[C@H](O[C@@H]1O[C@H](CO[C@@H]2O[C@H](CO)[C@@H](O)[C@H](O)[C@H]2O)[C@@H](O)[C@H](O)[C@H]1O)c1ccccc1 [Amygdalin],-0.0091
10,CCC(C)C(=O)O[C@@H]1[C@@H](OC(C)=O)[C@]2(C)[C@H](C(C)=O)CC[C@@]23O[C@]32CC[C@H]3C[C@@H](O[C@H]4C[C@@H](OC)[C@H](O[C@@H]5O[C@H](C)[C@@H](O)[C@@H](OC)[C@H]5O)[C@@H](C)O4)CC[C@]3(C)[C@@H]12 (stereo not given in full) [Tenacissoside H],-0.0163
11,COc1cccc2c1cc([N+](=O)[O-])c1c(C(=O)O)cc3c(c12)OCO3 [Aristolochic acid A],0.203
12,c1cc2c(cc1[C@H]1OC[C@H]3[C@@H]1CO[C@H]3c1ccc3c(c1)OCO3)OCO2 [Asarinin],-0.271
13,Oc1cc(O)cc(/C=C/c2ccc(O)cc2O)c1 [Oxy-Resveratrol],0.00144
14,CCN1C[C@]2(C)CC[C@H](OC)[C@@]34C1[C@]1(OCO[C@@]15C[C@H](OC)[C@H]1C[C@]3(O)[C@@H]5[C@H]1OC)[C@@H](OC(C)=O)[C@H]24 [Deltaline],-0.125
15,COC[C@@]12CC[C@H](OC)[C@]34C([C@H]([C@H](OC)[C@H]13)[C@]1(O)[C@H]3[C@@H](OC(=O)c5ccccc5)[C@](O)(C[C@H]34)[C@@H](OC)[C@@H]1O)N(C)C2 [Benzoylhypaconine],-0.013
16,COc1c(C)c(O)cc2[o+]c(-c3ccccc3)ccc12.[O-][Cl+3]([O-])([O-])[O-] [Dracorhodin perochlorate],0.134
17,C=C[C@H]1CN2CC[C@]3(C(=O)Nc4ccccc43)[C@@H]2C[C@@H]1/C(=C\OC)C(=O)OC [Corynoxeine],-0.123
18,N#C/C=C1/C=C[C@@H](O)[C@H](O)[C@H]1O[C@@H]1O[C@H](CO)[C@@H](O)[C@H](O)[C@H]1O [Lithospermoside],0.0837
19,COc1cc([C@H]2OC[C@H]3[C@H]2CO[C@@H]3c2cc(OC)c(O[C@@H]3O[C@H](CO)[C@@H](O)[C@H](O)[C@H]3O)c(OC)c2)cc(OC)c1O[C@@H]1O[C@H](CO)[C@@H](O)[C@H](O)[C@H]1O [Eleutheroside D],0.0455
20,O=C(O)[C@@H]1[C@H](C(=O)O)[C@H]2CC[C@@H]1O2 [Endothall Disodium Salt],0.13
21,CC(C)=CCC[C@](C)(O)[C@H]1CC[C@]2(C)[C@@H]1[C@H](O)C[C@@H]1[C@@]3(C)CC[C@H](O)C(C)(C)[C@@H]3[C@@H](O[C@@H]3O[C@H](CO)[C@@H](O)[C@H](O)[C@H]3O)C[C@]12C [Ginsenoside Rh1],-0.0663
22,CN[C@@H](Cc1c[nH]c2ccccc12)C(=O)O [Abrine],-0.159
23,CCCC[N+]1(C)[C@@H]2C[C@@H](OC(=O)[C@H](CO)c3ccccc3)C[C@H]1[C@@H]1O[C@@H]12 (stereo not given in full) [Scopolamine Butylbromide],-0.172
24,COc1cc2c3c(c1OC)-c1ccccc1C[C@H]3N(C)CC2 [Nuciferine],0.114
25,CC1(C)[C@H]2O[C@H]2[C@H]2[C@](C)(O)[C@@H]3CCC4[C@H](O)[C@@]3(C[C@@H](O)[C@@]21O)C[C@@]4(C)O [Rhodojaponin Iii],0.0171
26,C[C@@H]1CCC=C2C(=O)C[C@H]3OOC(C)(C)[C@H]3[C@]21C [Nardosinone],-0.0297
27,CCN1C[C@]2(COC)[C@H](O)C[C@H](OC)[C@@]34[C@@H]5C[C@@]6(O)[C@H](OC(=O)c7ccccc7)[C@@H]5[C@@](O)([C@@H]([C@H](OC)[C@H]23)[C@@H]14)[C@@H](O)[C@@H]6OC [Benzoylaconine],-0.0909
28,CC[C@H]1CN2CC[C@@]3(C(=O)Nc4ccccc43)[C@@H]2C[C@@H]1/C(=C\OC)C(=O)OC [Isorhynchophylline],-0.108
29,CN1[C@@H]2C[C@@H](OC(=O)[C@H](CO)c3ccccc3)C[C@H]1[C@@H]1O[C@@H]12 [Scopolamine Hydrobromide],0.039
30,O=c1ccc2cc(O[C@@H]3O[C@H](CO)[C@@H](O)[C@H](O)[C@H]3O)c(O)cc2o1 [Esculin Sesquihydrate],0.0261
